Screening results (PubChem BioAssay)
Sampled rows, rich in hits. Any-hit rate of the full collection: about 0.71%.
MIN6 prolif: inducers of MIN6 beta-cell proliferation, primary screen, ATP luminescence, uHTS. MIN6 cells proliferation, ATPlite luminescence, 48 h; cells starved in 0.2% serum; 100% = growth in 10% serum. proliferation, % at 10 µM. hit rate 0.29% among 330,000. AID 2380, 2010;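 active means compounds whose signal lies at least 3.5 SD above the mean of all wells on their plate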;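 further: 0% = DMSO-treated cells in low-serum medium and 100% = 10% serum control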
hiPSC survival: enhancers of single-cell hiPSC survival, primary screen, ATPlite luminescence | 100% = ROCK inhibitor wells, 0% = DMSO | survival enhancement, % at 20 µM | hit rate 0.044% among 360,000; in the data active means survival enhancement above about 18%;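 further: cells exposed to compounds for 16 hours before the ATP read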
H9c2 TAG inh: inhibitors of triacylglycerol accumulation, primary screen, cell-based, uHTS, fluorescence, H9c2 | H9c2 cells, Nile Red lipid (TAG) fluorescence; cells loaded with 200 µM oleic acid | inhibition, % at 12.5 µM | hit rate 0.66% among 230,000 | AID 651582, 2012;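 active means pattern-corrected inhibition of lipid staining of at least 50% with the nuclear-stain viability signal not falling by more than 50%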;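 further: 0% = DMSO wells and 100% = triacsin C control wells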
The depositor's hits bear a star; x = not tested or not shown.

SMILES	MIN6 prolif	hiPSC survival	H9c2 TAG inh
Nc1c2ccccc2nc2ccccc12	-9	-2	54*
O=C(CSc1nnc(CNC(=O)c2cccs2)o1)Nc1cccc(F)c1	3	0	x
CC1(C(=O)NS(=O)(=O)Cc2ccccc2C(F)(F)F)CCN1C(=O)c1ccco1 (stereo unspecified)	x	1	-4
C[C@@H]1CN([C@H](C)CO)C(=O)c2cc(Br)cnc2O[C@H]1CN(C)C(=O)Cc1ccccc1	x	-1	3
Cc1c(C(=O)OCC(C)C)[nH]c2c1C(=O)CC(c1ccco1)C2 (stereo unspecified)	-6	0	x
O=C1OC(c2ccccc2)(c2ccc3cc(O)ccc3c2)c2ccccc21 (stereo unspecified)	x	-1	-1
O=C(/C=C/[C@H]1O[C@@H](n2ccc(=O)[nH]c2=O)[C@H](O)[C@@H]1O)NCCN1CCCC1	x	-2	x
C=C1CCN(C(C)C(=O)OC)S(=O)(=O)c2ccccc21 (stereo unspecified)	-1	8	55*
O=C(Nc1cccc2ccccc12)c1ccc([N+](=O)[O-])o1	-5	-1	x
Cc1ccc(-n2ncc(Br)c(Br)c2=O)cc1	x	-4	66*
COc1cc2[nH]c(=O)n3nc(-c4ccccc4)nc3c2cc1OC	0	2	34
Cc1ccc(NC(=O)CCC(=O)N/N=C/c2coc3ccccc3c2=O)cc1	-3	0	0
Cc1ccc(N/C(=C\C(=O)c2ccccc2)C(=O)O)cc1	7.1*	-1	-9
Cc1ccc2c(COC(=O)C3=COCCO3)cc(=O)oc2c1	x	23*	-9
CN1C/C(=C/c2cccnc2)C(=O)/C(=C/c2cccnc2)C1	x	24*	x
COC(=O)c1ccc(Cl)c(NC(=O)NC23CC4CC(CC(C4)C2)C3)c1	-6	-1	70*
CCCCCc1cc(=O)oc2c(C(CCN3CCCC(C)C3)c3ccc(N(C)C)cc3)c(OC)cc(OC)c12 (stereo unspecified)	-8	-2	107*
COc1ccc(S(=O)(=O)N2CCC[C@H]2C(=O)N2CCC[C@H]2C(=O)NCc2ccc(F)cc2F)cc1C	x	-1	x
Cc1ccc(-n2nc(C(=O)O)cc2-c2ccccc2Cl)cc1	0	0	x
C[C@H]1CN([C@@H](C)CO)C(=O)c2cc(Br)cnc2O[C@H]1CN(C)C(=O)c1ccc2c(c1)OCO2	x	1	-10
COCCNC(=O)C1(C)CCCN(C(=O)c2cccnc2SC)C1 (stereo unspecified)	x	4	2
CC(C)n1nnnc1C1c2ccccc2C(=O)N1Cc1ccccc1 (stereo unspecified)	x	0	x
COc1ccccc1-c1nnc(Nc2nc3c(OC)cccc3s2)o1	-6	-4	67*
Cc1cc(C)cc(C(=O)N2CC(=O)Nc3ccccc32)c1	-3	0	55*
O=C(Nc1cccc(S(=O)(=O)N2CCCCC2)c1)c1ccccn1	3	0	-29
SMILES	MIN6 prolif	hiPSC survival	H9c2 TAG inh
Cc1ccccc1NC(=O)c1nc(S(C)(=O)=O)ncc1Cl	-5	0	68*
Cc1ccc(S(=O)(=O)c2cc3ccccc3oc2=Nc2ccc3c(c2)OCCO3)cc1	0.0*	-1	x
COc1ccc(-c2c(C(=O)c3ccc(Br)cc3)[nH]c(N)c2C(=O)c2ccccc2)cc1OC	x	0	x
CCCCCCn1c(SCCN2CCOCC2)nc2c1c(=O)[nH]c(=O)n2C	-1	26*	-19
CC(C)(C)NC(=O)c1ccc2nsnc2c1	0.0*	3	x
Cc1cccc(NC(=O)COC(=O)CNC(=O)C2CCCCC2)c1	2	1	12
COCCN1C[C@@H](CO)O[C@@H](n2cnc3c(NCCO)ncnc32)C1	x	-2	-14
CCCn1c(SCc2ccccc2)nc2c1c(=O)[nH]c(=O)n2C	-2	32*	-267
CC(=C/c1ccccc1)/C=N/n1c(-c2ccncc2)n[nH]c1=S	15*	5	3
O=C(CN1CCN(c2ccc(F)cc2)CC1)N1CCC(Cc2ccccc2)CC1	-4	-2	x
CCN(CCCNC(=O)c1cn(CC)c2ccc(S(=O)(=O)N(C)C)cc2c1=O)c1cccc(C)c1	-3	12	56*
CCCCn1c(=O)[nH]c(=O)c2c1nc(Cn1ncc(Cl)c(Cl)c1=O)n2CCC	-6	20*	x
COc1ccc(CCNC(=O)Cc2cc(OC)c(OC)cc2[N+](=O)[O-])cc1OC	-4	2	5
Cc1noc(C)c1NC(=O)N(C)C[C@@H]1Oc2ncc(Br)cc2C(=O)N([C@@H](C)CO)C[C@H]1C	x	8	-1
CC1=C(C(=O)NCc2ccc(Cl)cc2)C2(CCC(C)CC2)OC1=O (stereo unspecified)	-3	0	-8
CCc1nc2ccc(C(=O)NCc3ccc4c(c3)OCO4)cn2c1N(CC)CCN(C)C	x	2	11
COc1ccc(CN2C(=NC(=O)C3CC3)SC3CS(=O)(=O)CC32)cc1OC (stereo unspecified)	1	3	x
COc1ccc(-c2sc3cc4c(cc3c2C#CC2(N)CCCCC2)OCO4)cc1	-7	-2	59*
O=C(NCc1ccccc1CN1CCCC1)c1ccc(S(=O)(=O)Nc2ccccc2)cc1	x	1	5
CCN1C(=O)CSC1=Nc1ccc(C(=O)OC)cc1	x	-3	2
CCCCCn1c(SCCN2CCOCC2)nc2c1c(=O)[nH]c(=O)n2C	0	3	-33
CCOc1cccc(-c2ccc3nncn3c2)c1	x	2	-4
CC(C)(C)c1ccc(C(O)c2ncc(-c3ccc(F)cc3)[nH]2)cc1 (stereo unspecified)	x	5	-27
CCN1CCN(Cc2ccc(NC(=O)c3cc(NC(=O)c4cc(C)on4)cc(OC)c3)cc2C(F)(F)F)CC1	-9	-1	11
CCOc1ccc(C=NN2CCCCCC2)cc1OCC	x	2	-7
SMILES	MIN6 prolif	hiPSC survival	H9c2 TAG inh
CCN(Cc1ccc2c(c1)OCO2)C(=O)/C=C/c1cccc(Br)c1	-2	0	x
COc1ccccc1Cc1c(-c2ccco2)nc2ccc(Br)cn12	x	-1	x
CC1=CC(C)(C)Nc2ccc(OC(=O)CN3C(=O)c4ccccc4C3=O)cc21	-3	-2	52*
Cc1nn(Cc2c(Cl)cccc2Cl)c(C)c1NC(=O)c1cn(-c2ccccc2)nc1-c1ccccc1	-3	4	50*
COc1ccc(C)cc1NCc1cccc(OC)c1OC	-1	0	x
S=c1[nH]nc(-c2cc(-c3ccccc3)n[nH]2)n1/N=C/C(Br)=C/c1ccccc1	-4	0	72*
COc1ccc(COc2cc(-c3cccc(OC)c3)nc3ccc(NC(=O)c4ccc(OC)cc4)cc23)cc1	-4	2	57*
O=c1c2cc(Cl)ccc2[nH]c(=S)n1Cc1ccco1	-5	0	x
CCOc1ccc2nc(NC(=O)CN3CCN(CC)CC3)sc2c1	-1	0	x
CCOC(=O)c1ccccc1OCc1cc(/C=N/NC(=O)c2ccncc2)ccc1OC	2	0	-4
Cn1c(SCc2ccc(F)cc2)nnc1-c1ccccn1	0	-3	x
CC(C)(C)c1ccc(C(=O)N2CCC2(C)C(=O)NS(=O)(=O)c2ccccc2Cl)cc1 (stereo unspecified)	x	4	-9
COCCN(Cc1ccc(C)cc1)C(=O)[C@H]1O[C@@H](n2cnc3c(N)ncnc32)[C@H](O)[C@@H]1O	x	9	x
COc1cccc(CNC(=O)[C@@H]2CCCN2C(=O)[C@H]2CCCCN2C(=O)OC(C)(C)C)c1	x	2	x
COc1ccc(Oc2nc(-c3ccncc3)nc3ccccc23)cc1	-3	0	21
